# Laboratory results taken from PubChem BioAssay (NCI).
# Several values for one entry are separate records, joined by “and”; a condition that tells them apart may be missing. Equal values may be shown once. This is part of a sample that, as a whole, favours compounds with a hit. Of some 79,000 tested, about 15% had one in any assay. Unmarked numbers belong to inactive results. Activity calls are given as the source filed them. Cut-off read from the data, not from the text of the source: active = growth inhibition above about 70%; inactive = the rest.
# Tests used:
# [1] = NCI Yeast Anticancer Drug Screen. Data for the rad52 strain (AID 147);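 note: 0% = growth of vehicle-treated control cultures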; conditions: S. cerevisiae rad52 mutant growth inhibition, hits give high values
# In short: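 DNA repair-defective yeast; compound exposure; growth scored against vehicle controls.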
# [2] = NCI Yeast Anticancer Drug Screen. Data for the wt1 strain (AID 149);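 note: 0% = growth of vehicle-treated wt1 cultures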; conditions: S. cerevisiae wt1 strain (SPY 50644) growth inhibition, hits give high values
# In short: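 Yeast wt1 strain exposed to compounds; growth inhibition measured relative to vehicle-treated controls.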
# [3] = NCI Yeast Anticancer Drug Screen. Data for the rad50 strain (AID 155);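 note: 0% = growth of vehicle-only cultures of the same strain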; conditions: S. cerevisiae rad50 strain growth inhibition, hits give high values
# In short: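 Yeast carrying a defined DNA repair defect were exposed to test compounds, and growth was compared with vehicle-treated controls to give percent inhibition.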
# [4] = NCI Yeast Anticancer Drug Screen. Data for the mec2-1 strain (AID 157); conditions: S. cerevisiae mec2-1 strain, hits give high values
# In short: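 Growth inhibition is read against vehicle-treated controls after compound exposure of the mec2-1 yeast strain, which is defective in DNA damage repair or cell cycle control.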
# [5] = NCI Yeast Anticancer Drug Screen. Data for the rad14 strain (AID 159);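 note: 0% = growth of vehicle-treated control cultures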; conditions: S. cerevisiae rad14 strain growth inhibition, hits give high values
# In short: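 Yeast cells carrying a defined DNA-repair defect were exposed to compounds, and growth inhibition was calculated relative to vehicle-treated control cultures.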
# [6] = NCI Yeast Anticancer Drug Screen. Data for the sgs1 mgt1 strain (AID 161);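 note: 0% = growth of cultures given vehicle only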; conditions: S. cerevisiae sgs1 mgt1 strain, hits give high values
# In short: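 Percent growth inhibition was derived by comparing compound-exposed mutant yeast with vehicle-exposed cultures. The strain carries alterations in DNA damage repair.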
# [7] = NCI Yeast Anticancer Drug Screen. Data for the cln2 rad14 strain (AID 165);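 note: 0% = growth equal to vehicle treated cultures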; conditions: S. cerevisiae cln2 rad14 strain, hits give high values
# In short: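 Growth inhibition, relative to vehicle-treated controls, is the read-out. The test organism is a yeast strain with defined genetic alterations, cln2 rad14.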
# [8] = NCI Yeast Anticancer Drug Screen. Data for the bub3 strain (AID 167); conditions: S. cerevisiae bub3 mutant strain, hits give high values
# In short: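 Compounds were applied to a genetically altered yeast strain carrying a cell-cycle control defect. Growth inhibition was scored against vehicle-treated controls.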
# [9] = NCI Yeast Anticancer Drug Screen. Data for the wt2 strain (AID 169);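 note: 0% = growth of vehicle-treated yeast cultures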; conditions: S. cerevisiae wt2 strain growth inhibition, hits give high values
# In short: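 Compound exposure of yeast; growth compared with vehicle controls; inhibition reported.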
# [10] = NCI Yeast Anticancer Drug Screen. Data for the mlh1 strain (AID 171);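 note: 0% = growth of vehicle-treated control cultures of the same strain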; conditions: S. cerevisiae mlh1 strain growth inhibition, hits give high values
# In short: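 Compounds are applied to a genetically altered yeast strain, and its growth is compared with that of vehicle-treated cultures to give percent inhibition.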
# [11] = NCI Yeast Anticancer Drug Screen. Data for the sgs1 strain (AID 173);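 note: 0% = growth of vehicle-only control cultures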; conditions: S. cerevisiae sgs1 mutant, hits give high values
# In short: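 Compounds applied to genetically altered yeast; growth compared with vehicle-treated cultures to give % inhibition.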
# [12] = NCI Yeast Anticancer Drug Screen. Data for the mlh1 rad18 strain (AID 175); conditions: S. cerevisiae mlh1 rad18 strain growth inhibition, hits give high values
# In short: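 Cells of a genetically altered yeast strain, deficient in DNA damage repair, were treated with compound. Their growth was then compared with that of vehicle-treated cultures to give inhibition.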
# [13] = NCI Yeast Anticancer Drug Screen. Data for the rad18 strain (AID 177); conditions: S. cerevisiae rad18 mutant growth inhibition, hits give high values
# In short: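 Compounds are applied to a repair-deficient yeast strain, and growth is compared with that of vehicle-treated cultures to give percent inhibition.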
# [14] = NCI Yeast Anticancer Drug Screen. Data for the CLN2oe strain (AID 163);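 note: 0% = growth of vehicle-only control cultures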; conditions: S. cerevisiae CLN2oe strain, hits give high values
# In short: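 Compound-treated yeast; growth vs vehicle ctrl = % inhibition. Genetically altered strain (cell-cycle control).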
# [15] = at 5.0 µM (retest, dose inferred, filed as 0.5)
# [16] = at 50.0 µM (retest, dose inferred, filed as 5.0)
structure (smiles),measurement,setting,value
Cc1ccc(CC2(OCCN(C)C)CCC(C(C)(C)C)CC2)cc1 (stereo unspecified),growth inhibition,[1]; at 1.2 µM,8%
same,growth inhibition,[1]; at 3.7 µM,3%
same,growth inhibition,[1]; at 11.0 µM,8%
same,growth inhibition,[1]; at 33.0 µM,37%
same,growth inhibition,[1]; at 100.0 µM,98% (active)
same,growth inhibition,[2]; at 1.2 µM,9%
same,growth inhibition,[2]; at 3.7 µM,12%
same,growth inhibition,[2]; at 11.0 µM,-5%
same,growth inhibition,[2]; at 33.0 µM,9%
same,growth inhibition,[2]; at 100.0 µM,99% (active)
same,growth inhibition,[3]; at 1.2 µM,-3%
same,growth inhibition,[3]; at 3.7 µM,0%
same,growth inhibition,[3]; [15],13% and 12%
same,growth inhibition,[3]; at 11.0 µM,7%
same,growth inhibition,[3]; at 33.0 µM,64%
same,growth inhibition,[3]; [16],100% (active)
same,growth inhibition,[3]; at 50.0 µM,98.6% (active) and 98.5% (active)
same,growth inhibition,[3]; at 100.0 µM,98% (active)
same,growth inhibition,[4]; at 1.2 µM,-7%
same,growth inhibition,[4]; at 3.7 µM,-11%
same,growth inhibition,[4]; [15],-8% and -7%
same,growth inhibition,[4]; at 11.0 µM,-7%
same,growth inhibition,[4]; at 33.0 µM,43%
same,growth inhibition,[4]; [16],99% (active) and 93% (active)
same,growth inhibition,[4]; at 50.0 µM,98.5% (active) and 99.3% (active)
same,growth inhibition,[4]; at 100.0 µM,99% (active)
same,growth inhibition,[5]; at 1.2 µM,-7%
same,growth inhibition,[5]; at 3.7 µM,-3%
same,growth inhibition,[5]; at 11.0 µM,15%
same,growth inhibition,[5]; at 33.0 µM,92% (active)
same,growth inhibition,[5]; at 100.0 µM,98% (active)
same,growth inhibition,[6]; [15],-5% and -7%
same,growth inhibition,[6]; [16],85% (active) and 91% (active)
same,growth inhibition,[6]; at 50.0 µM,98.7% (active) and 99.4% (active)
same,growth inhibition,[7]; [15],20% and 10%
same,growth inhibition,[7]; [16],89% (active) and 76% (active)
same,growth inhibition,[7]; at 50.0 µM,99.2% (active) and 99.5% (active)
same,growth inhibition,[8]; at 1.2 µM,-23%
same,growth inhibition,[8]; at 3.7 µM,-24%
same,growth inhibition,[8]; [15],11% and 7%
same,growth inhibition,[8]; at 11.0 µM,-11%
same,growth inhibition,[8]; at 33.0 µM,6%
same,growth inhibition,[8]; [16],99% (active)
same,growth inhibition,[8]; at 50.0 µM,87.5% (active) and 99.2% (active)
same,growth inhibition,[8]; at 100.0 µM,98% (active)
same,growth inhibition,[9]; at 1.2 µM,-19%
same,growth inhibition,[9]; at 3.7 µM,-8%
same,growth inhibition,[9]; at 11.0 µM,-16%
same,growth inhibition,[9]; at 33.0 µM,36%
same,growth inhibition,[9]; at 100.0 µM,99% (active)
same,growth inhibition,[10]; at 1.2 µM,3%
same,growth inhibition,[10]; at 3.7 µM,-1%
same,growth inhibition,[10]; at 11.0 µM,13%
same,growth inhibition,[10]; at 33.0 µM,85% (active)
same,growth inhibition,[10]; at 100.0 µM,98% (active)
same,growth inhibition,[11]; at 1.2 µM,24%
same,growth inhibition,[11]; at 3.7 µM,26%
same,growth inhibition,[11]; at 11.0 µM,41%
same,growth inhibition,[11]; at 33.0 µM,82% (active)
same,growth inhibition,[11]; at 100.0 µM,99% (active)
same,growth inhibition,[12]; [15],9% and 10%
same,growth inhibition,[12]; [16],100% (active) and 99% (active)
same,growth inhibition,[12]; at 50.0 µM,99.5% (active) and 99.4% (active)
same,growth inhibition,[13]; at 1.2 µM,3%
same,growth inhibition,[13]; at 3.7 µM,-14%
same,growth inhibition,[13]; at 11.0 µM,-12%
same,growth inhibition,[13]; at 33.0 µM,36%
same,growth inhibition,[13]; at 100.0 µM,98% (active)
NC1=NNC2(C(N)=N1)c1ccccc1-c1ccccc12,growth inhibition,[1]; at 1.2 µM,-18%
same,growth inhibition,[1]; at 3.7 µM,-14%
same,growth inhibition,[1]; at 11.0 µM,-16%
same,growth inhibition,[1]; at 33.0 µM,16%
same,growth inhibition,[1]; at 100.0 µM,96% (active)
same,growth inhibition,[2]; at 1.2 µM,4%
same,growth inhibition,[2]; at 3.7 µM,3%
same,growth inhibition,[2]; at 11.0 µM,-4%
same,growth inhibition,[2]; at 33.0 µM,12%
same,growth inhibition,[2]; at 100.0 µM,97% (active)
same,growth inhibition,[3]; at 1.2 µM,-7%
same,growth inhibition,[3]; at 3.7 µM,-12%
same,growth inhibition,[3]; [15],-32%
same,growth inhibition,[3]; at 11.0 µM,-9%
same,growth inhibition,[3]; at 33.0 µM,32%
same,growth inhibition,[3]; [16],93% (active)
same,growth inhibition,[3]; at 50.0 µM,86.2% (active)
same,growth inhibition,[3]; at 100.0 µM,94% (active)
same,growth inhibition,[4]; at 1.2 µM,11%
same,growth inhibition,[4]; at 3.7 µM,12%
same,growth inhibition,[4]; [15],-1%
same,growth inhibition,[4]; at 11.0 µM,11%
same,growth inhibition,[4]; at 33.0 µM,29%
same,growth inhibition,[4]; [16],18%
same,growth inhibition,[4]; at 50.0 µM,71.9% (active)
same,growth inhibition,[4]; at 100.0 µM,96% (active)
same,growth inhibition,[5]; at 1.2 µM,-18%
same,growth inhibition,[5]; at 3.7 µM,-22%
same,growth inhibition,[5]; at 11.0 µM,-25%
same,growth inhibition,[5]; at 33.0 µM,1%
same,growth inhibition,[5]; at 100.0 µM,97% (active)
same,growth inhibition,[6]; [15],-9%
same,growth inhibition,[6]; [16],43%
same,growth inhibition,[6]; at 50.0 µM,64.5%
same,growth inhibition,[14]; at 1.2 µM,9%
same,growth inhibition,[14]; at 3.7 µM,15%
same,growth inhibition,[14]; at 11.0 µM,21%
same,growth inhibition,[14]; at 33.0 µM,39%
same,growth inhibition,[14]; at 100.0 µM,97% (active)
same,growth inhibition,[7]; [15],3%
same,growth inhibition,[7]; [16],57%
same,growth inhibition,[7]; at 50.0 µM,81% (active)
same,growth inhibition,[8]; at 1.2 µM,26%
same,growth inhibition,[8]; at 3.7 µM,25%
same,growth inhibition,[8]; [15],-27%
same,growth inhibition,[8]; at 11.0 µM,26%
same,growth inhibition,[8]; at 33.0 µM,38%
same,growth inhibition,[8]; [16],54%
same,growth inhibition,[8]; at 50.0 µM,45.1%
same,growth inhibition,[8]; at 100.0 µM,97% (active)
same,growth inhibition,[9]; at 1.2 µM,-10%
same,growth inhibition,[9]; at 3.7 µM,-16%
same,growth inhibition,[9]; at 11.0 µM,-18%
same,growth inhibition,[9]; at 33.0 µM,-2%
same,growth inhibition,[9]; at 100.0 µM,97% (active)
same,growth inhibition,[10]; at 1.2 µM,10%
same,growth inhibition,[10]; at 3.7 µM,-2%
same,growth inhibition,[10]; at 11.0 µM,3%
same,growth inhibition,[10]; at 33.0 µM,53%
same,growth inhibition,[10]; at 100.0 µM,97% (active)
same,growth inhibition,[11]; at 1.2 µM,12%
same,growth inhibition,[11]; at 3.7 µM,17%
same,growth inhibition,[11]; at 11.0 µM,11%
same,growth inhibition,[11]; at 33.0 µM,33%
same,growth inhibition,[11]; at 100.0 µM,97% (active)
same,growth inhibition,[12]; [15],-25%
same,growth inhibition,[12]; [16],81% (active)
same,growth inhibition,[12]; at 50.0 µM,79.3% (active)
same,growth inhibition,[13]; at 1.2 µM,-4%
same,growth inhibition,[13]; at 3.7 µM,-5%
same,growth inhibition,[13]; at 11.0 µM,-17%
same,growth inhibition,[13]; at 33.0 µM,18%
same,growth inhibition,[13]; at 100.0 µM,97% (active)
